BAZ2B inh = qHTS Assay for Inhibitors of BAZ2B. AID 504333, 2011. Bromodomain adjacent to zinc finger domain protein 2B (Homo sapiens), Q9UIF8. actives 4.4% (n = 360,000). Potency, µM (titrated, usually from 114 µM), inactives show top-dose activity change, negative = inhibition, hits mostly inhibitors. AlphaScreen BAZ2B-H3K14Ac peptide displacement; note: % is set by controls: 0 for no effect and ±100 for the full control effect; nearly all actives have a fitted effect of over 60% in size
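Complex of BAZ2B and biotin-H3K14Ac (50 nM apiece) forms over 30 min at RT, then faces library compounds up to 110 uM for another 30 min; AlphaScreen beads added, 20 min dark incubation, luminescence read.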
HP1b chromo inh = HTS for Inhibitors of HP1-beta Chromodomain Interactions with Methylated Histone Tails; Chromobox protein homolog 1 (Homo sapiens), P83916; AlphaScreen HP1-beta / biotin-H3K9me3 peptide binding; Potency, µM (top dose mostly 114 µM), for the others: at the highest dose activity change, negative = inhibition, most hits filed as inhibitors; actives 0.56% (n = 390,000); AID 540317, 2011; note: nearly all actives have a fitted effect of over 70% in size
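AlphaScreen: HP1-beta (50 nM) preformed 30 min with biotin-H3(1-18)K9me3 peptide (50 nM) in PBS pH 7.4, 0.01% Tween-20. Compound added for 30 min at RT, then streptavidin donor/nickel chelate acceptor beads (10 ug/mL) for 30 min.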
JMJD2A Tudor inh = qHTS Assay for Inhibitors of JMJD2A-Tudor Domain | actives 4.4% (n = 390,000) | AlphaScreen JMJD2A-Tudor / H3K4me3 peptide binding | Lysine-specific demethylase 4A (Homo sapiens), O75164 | Potency, µM (top dose mostly 114 µM), for inactives: at the top dose activity change, negative = inhibition, most hits filed as inhibitors; note: % is set by controls: 0 for no effect and ±100 for the full control effect; nearly all actives have a fitted effect of over 50% in size
Target sequence (O75164 whole entry, looked up, the tested form may be a part): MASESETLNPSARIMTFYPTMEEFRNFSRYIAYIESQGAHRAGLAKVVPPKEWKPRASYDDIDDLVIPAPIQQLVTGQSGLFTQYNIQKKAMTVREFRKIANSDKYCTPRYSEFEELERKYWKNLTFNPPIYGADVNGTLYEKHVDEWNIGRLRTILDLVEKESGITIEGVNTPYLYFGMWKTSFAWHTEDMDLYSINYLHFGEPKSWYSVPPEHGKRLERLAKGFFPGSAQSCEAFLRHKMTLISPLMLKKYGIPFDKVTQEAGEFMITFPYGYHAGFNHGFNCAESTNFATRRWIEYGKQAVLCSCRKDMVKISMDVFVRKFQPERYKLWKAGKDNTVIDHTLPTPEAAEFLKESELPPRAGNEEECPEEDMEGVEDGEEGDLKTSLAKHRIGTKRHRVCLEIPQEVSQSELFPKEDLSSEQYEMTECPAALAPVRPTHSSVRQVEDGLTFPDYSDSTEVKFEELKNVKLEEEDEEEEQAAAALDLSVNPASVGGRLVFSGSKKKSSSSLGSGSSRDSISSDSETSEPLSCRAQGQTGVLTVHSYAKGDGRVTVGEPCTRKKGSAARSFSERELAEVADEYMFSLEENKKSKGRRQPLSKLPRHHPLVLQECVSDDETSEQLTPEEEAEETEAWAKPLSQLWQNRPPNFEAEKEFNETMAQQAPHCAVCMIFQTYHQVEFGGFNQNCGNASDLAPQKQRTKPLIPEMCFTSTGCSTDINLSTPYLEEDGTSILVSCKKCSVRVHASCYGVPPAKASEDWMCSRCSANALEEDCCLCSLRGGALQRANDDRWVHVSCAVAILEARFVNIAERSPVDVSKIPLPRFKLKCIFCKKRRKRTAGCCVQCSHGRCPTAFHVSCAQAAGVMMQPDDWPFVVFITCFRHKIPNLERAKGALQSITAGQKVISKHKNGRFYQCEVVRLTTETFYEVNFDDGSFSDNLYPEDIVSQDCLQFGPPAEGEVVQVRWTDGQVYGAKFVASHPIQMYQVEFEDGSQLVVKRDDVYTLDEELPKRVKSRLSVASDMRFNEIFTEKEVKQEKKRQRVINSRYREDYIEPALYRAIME
G9a block = qHTS Assay for Inhibitors of Histone Lysine Methyltransferase G9a | Histone-lysine N-methyltransferase EHMT2 (Homo sapiens), Q96KQ7 | G9a H3K9 monomethylation, AlphaScreen, 2 h | Potency, µM (series often up to 102 µM), inactives show at the highest dose activity, negative = inhibition, most hits filed as inhibitors | actives 8.8% (n = 350,000); note: % is set by controls: 0 for no effect and ±100 for the full control effect; nearly all actives have a fitted effect of over 75% in size
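Readings reflect AlphaScreen signal from monomethyl-H3K9 antibody detection. HMT at 20 nM; substrate b-H3K9 500 nM; cofactor SAM 20 uM; 2 h RT reaction; compounds tested as titrations in qHTS with 15 min preincubation.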
Sfp PPTase inh = qHTS Assay for Inhibitors of Bacillus subtilis Sfp phosphopantetheinyl transferase (PPTase) | 4'-phosphopantetheinyl transferase ffp (Bacillus subtilis), Q9F4F7 | Biochemical Sfp PPTase activity, qHTS | Potency, µM, for the others: largest response in the series, negative = inhibition, most hits filed as inhibitors | actives 3.5% (n = 310,000);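 note: the enzyme is Sfp with the accession as filed and its product quenches rhodamine fluorescence; 0% = enzyme reaction without inhibitor and -100% = no enzyme wells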
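Buffer: 50 mM Hepes-Na pH 7.6, 10 mM MgCl2, 0.01% Nonidet P-40, 0.01% BSA. Enzyme 15 nM, pre-exposed to compound 15 min; substrates then added and fluorescence change tracked over 30 min.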
* = called active by the depositor; ? = inconclusive; . = no result shown; ! = repeats disagree; [ ] = remark or other dose. Shown are actives, neighbours in structure and some others; about 12% of the full set was active somewhere. Calls come from the whole dose curve; as a rule, active = well fitted curve in the direction sought with a large enough effect; inconclusive = small, poorly fitted or top-dose-only effect, or another doubt; inactive = no such curve, though single readings can be large; an effect the other way counts as inactive or inconclusive. Potency is the fitted concentration of half-maximal effect.

SMILES	BAZ2B inh	HP1b chromo inh	JMJD2A Tudor inh	G9a block	Sfp PPTase inh
COc1cccc(C(=O)/C(C#N)=N/Nc2cccc(-c3ccnc(C)n3)c2)c1	?	-1%	?	50µM*	-8%
COc1ccc(NC(=O)COc2ccccc2F)cc1S(=O)(=O)N1CCCCC1	-16%	11%	-14%	.	-6%
Cc1ccc(/C=C/C(=O)Nc2nnc(C)s2)o1	1%	13%	-4%	-8%[59 µM]	-10%
CCSc1nn(CC(=O)Nc2cccc(Cl)c2)c(N)c1S(=O)(=O)c1ccc(OC)cc1	-20%	-17%	-33%	-23%[59 µM]	.
O=C1NC(=S)S/C1=C\c1ccc(SCc2ccco2)o1	18µM*	11µM*	6.3µM*	10µM*	20µM*
CCOC(=O)Nc1ccc2c(c1)N(C(=O)N1CCN(C)CC1)c1ccccc1CC2	-13%	0%	-11%	-1%	2%
CC(=O)N(\C=C/C=C/C=C1\Sc2ccccc2C1=O)c1ccccc1	7.1µM*	13µM*	7.9µM*	10µM*	-33%
CN(C)CCn1c(=N)n(CC(O)c2ccc(Cl)c(Cl)c2)c2ccccc21 (configuration not stated)	-8%	14%	-15%	45µM*	9%
Cc1cn(S(=O)(=O)c2ccc(F)c(Cl)c2)cn1	-18%	55%	-7%	4%[59 µM]	.
Cc1ccc2nc(CSc3nnc(Cc4cccs4)n3C3CCCCC3)cc(=O)n2c1	-2%	46%	-27%	?	-2%
CCOc1ccc(-c2cc3c(=O)n(CC(=O)NCc4ccc(F)cc4)ccn3n2)cc1	-9%	27%	-25%	3%[12.7 µM]	.
CCN1CCN(c2ccc(S(=O)(=O)N3CCCCC3)cc2NC(=O)Cc2ccccc2F)CC1	7%	1%	-30%	?	.
O=C(O)c1cc2nccc(-c3ccco3)n2n1	?	17%	89µM*	50µM*	10%
Cc1cc(C(F)(F)F)n2[nH]c(=O)c(N=Nc3ccccc3)c2n1	-26%	7%	28µM*	?	-13%
O=C(COC(=O)C1Cc2ccccc2CN1C(=O)c1ccccc1)Nc1ccc(SC(F)F)cc1 (configuration not stated)	-12%	?	-32%	79µM*	15%
O=C(NC(=S)N1CCCCC1c1cccnc1)c1ccc(Br)cc1 (configuration not stated)	-4%[57.1 µM]	35%	0%	22µM*	-25%
COc1ccc(-c2[nH]ncc2CN2CCCCCCC2)c(OC)c1	?	-10%	?	.	3%
CC(=O)C1=C(O)C(=O)N(c2ccc(Br)cn2)C1c1cccc([N+](=O)[O-])c1 (configuration not stated)	-19%	5%	-20%	17%[2.33 µM]	5%
Nc1c(C(=O)Nc2cccc(C(F)(F)F)c2)c2ccccn2c1C(=O)c1ccccc1	11%	25%	-9%	8%[59 µM]	.
CC(C)=CCC1=C(O)[C@](O)(CC=C(C)C)C(=O)C(C(=O)CC(C)C)=C1O	.	.	.	.	-2%
CCc1ccc(NC(=O)C(C)OC(=O)C2CCN(c3ccc(C(F)(F)F)cn3)CC2)cc1 (configuration not stated)	3%	24%	5%	7%	.
CC(C)(C)OC(=O)Cc1nnc(-c2cc3ccccc3[nH]2)s1	.	.	-14%	.	.
CC(Oc1ccccc1)c1nnc(SCC(=O)NC2CC2)n1C (configuration not stated)	1%	16%[57 µM]	4%	.	17%
COc1ccc(N/C=C(\C#N)c2ccc(OCCCF)cc2)cc1	?	-12%	?	-12%[12.7 µM]	-5%
O=c1[nH]c(=O)c2nnc(N/N=C/c3ccccc3F)nc2[nH]1	-1%	43%	-16%	-5%	-18%
CCOC(=O)c1[nH]c(=S)[nH]c1C	.	5%[57 µM]	5µM*	.	.
COc1ccc(C(=O)c2ccc(OC)c3cccc(O)c23)cc1OC	?	6%	?	56µM*	-17%
CCc1sc(C(=O)N(CCCOC)c2c(N)n(CC(C)C)c(=O)[nH]c2=O)cc1C	-5%	30%	-7%	0.79µM*	.

Bioassay records as filed in PubChem BioAssay.
